# Bioassay records (PubChem BioAssay)
# D1 antag – antagonists of human D1 dopamine receptor; P21728; HEK293 TREx D1 cells, calcium flux, dopamine EC80; hits give low values; activity change, negative = inhibition, % at 10 µM; actives 3.2% (n = 360,000); in the data active = activity change below about -30%
# Target sequence (P21728 whole entry, looked up): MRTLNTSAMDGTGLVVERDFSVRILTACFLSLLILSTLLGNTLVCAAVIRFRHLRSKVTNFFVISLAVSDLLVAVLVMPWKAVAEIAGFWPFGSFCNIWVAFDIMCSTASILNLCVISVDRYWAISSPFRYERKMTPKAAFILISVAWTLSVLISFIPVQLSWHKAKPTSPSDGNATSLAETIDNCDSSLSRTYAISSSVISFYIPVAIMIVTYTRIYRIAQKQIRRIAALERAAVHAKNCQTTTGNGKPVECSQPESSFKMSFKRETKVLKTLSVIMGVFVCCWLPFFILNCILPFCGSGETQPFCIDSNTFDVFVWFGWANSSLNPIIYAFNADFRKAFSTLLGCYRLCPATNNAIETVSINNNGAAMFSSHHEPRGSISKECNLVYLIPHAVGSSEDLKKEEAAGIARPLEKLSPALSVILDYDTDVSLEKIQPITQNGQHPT
#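 Compound effects on dopamine-evoked calcium signalling were measured in tetracycline-induced HEK293 Trex D1 cells. Dopamine at EC80 followed a 180 s compound pre-read, and fluorescence was tracked kinetically for 180 s more.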
# TRHR enhancer – allosteric enhancers of human TRH receptor | TRHR cells, fluo-8 calcium fluorescence, EC20 TRH enhancement | enhancement, % at 2 µM | P34981 | actives 0.66% (n = 360,000) | AID 493056; in the data active = enhancement above about 30%
#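 TRHR-expressing cells loaded with fluo-8 calcium dye were read kinetically (ex 480/em 530) during compound addition, then stimulated with an EC20 of TRH (10 nM final). Enhancement of the Gq-mediated intracellular calcium response was scored.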
# D1 potentiator – potentiators of human D1 dopamine receptor; actives 0.036% (n = 360,000); HEK293 TREx D1 cells, calcium flux, dopamine EC20 potentiation; potentiation, % at 10 µM; P21728; in the data active = potentiation above about 30%
# D1 ag – human D1 receptor agonism. HEK293 T-REx D1 cells, calcium flux, agonist mode. activation, % at 2 µM. actives 1% (n = 360,000). AID 504660
#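 Inducible HEK293 T-REx D1 cells, force-coupled to calcium signalling, were plated at 4000 cells/well with tetracycline and held overnight at 30 C. After no-wash calcium dye loading, compound-evoked calcium rise over 180 s flagged agonists.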
# TRHR agonist – activates the human TRH receptor; P34981; TRHR cells, calcium flux fluo-8, FDSS agonist mode; activation, % at 2 µM; actives 0.18% (n = 360,000)
#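 Fluo-8-loaded TRHR cells; 10 s baseline, compound added, kinetic Ca2+ fluorescence read 1/s, agonist mode.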
# Numbers stand for hits; - = inactive; ! = a repeat was not active. Shown are actives, neighbours in structure and some others; about 4.6% of the full set was active somewhere. Cut-off read from the data, not from the text of the source, unless noted: active = activation above about 30%; inactive = the rest.
SMILES,D1 antag,TRHR enhancer,D1 potentiator,D1 ag,TRHR agonist
Cc1cccc(C)c1N/C=C/c1onc(C)c1[N+](=O)[O-],-,-,-,-,-
COc1ccc(OCCOC(=O)c2ccc(F)c(S(=O)(=O)N3CCOCC3)c2)cc1,-64,-,-,-,-
O=C(Nc1ccccc1)Nc1cc(Cl)cc(Cl)c1,-,-,-,-,-
Cc1cccc(CCNC(=O)C2CCN(S(=O)(=O)c3cccc4cccnc34)CC2)c1,-,-,-,-,-
C/C(=N\OCC(=O)OCC(=O)N(C)c1ccccc1)c1ccc2c(c1)OCO2,-,-,-,-,-
CCCc1cc(=O)oc2cc(C)c3c(-c4ccccc4)coc3c12,-,49,-,-,-
CNCCCC1Sc2ccccc2Oc2ccccc21 (centres undefined),-41.8,-,-,-,-
Cc1ccccc1Cn1c(=O)n(CC2CCC(C(=O)N3CCC(C)CC3)CC2)c(=O)c2sccc21 (centres undefined),-,-,-,-,-
CCN1CCN(CCNC(=O)C2CCCN(Cc3nc(-c4cccc(Cl)c4)oc3C)C2)CC1 (centres undefined),-39.4,-,-,-,-
O=C(CC(c1cccs1)N1Cc2ccccc2C1=O)Nc1ccccc1F (centres undefined),-,-,-,-,-
COC(=O)C1=C(C)N(Cc2ccccc2)C(=NCC(C)C)N[C@H]1c1ccccc1,-,-,-,40!,-
COC(=O)/C=C/c1ccc(-n2cncn2)cc1,-,-,-,-,-
O=C(CN1CCCC1)Nc1nc(-c2ccc3c(c2)CCN3C(=O)c2ccccc2F)cs1,-87,-,-,-,-
O=S(=O)(Nc1cccc(C(F)(F)F)c1)c1ccc(NS(=O)(=O)c2ccc3c(c2)OCCO3)cc1,-,-,-,-,-
NC(=O)c1c(NC(=O)C2CCCO2)sc2c1CCCC2 (centres undefined),-,-,-,-,-
O=C(Nc1cccc(F)c1)c1ccc(S(=O)(=O)N2CCCCC2)cc1,-43,-,-,-,-
COc1ccc(C(=O)c2c(C)c3ccccc3n2CC(O)CNC(C)C)cc1 (centres undefined),-,-,-,60,-
CCOC(=O)C1(CC2CC2)CCN(Cc2cn[nH]c2-c2ccccc2)CC1,-,-,-,-,-
Cc1nn(C(C)C(=O)NCC2CCCO2)c(=O)c2c1sc1ccccc12 (centres undefined),-,-,-,-,-
Cc1ccc(C)c(NC(=O)CSc2nnc(-c3ccco3)o2)c1,-,32,-,-,-
COc1cc(CN2CCNC(=O)C2CC(=O)NC2CCCCC2)cc(OC)c1 (centres undefined),-,-,-,-,-
CC(=O)Cc1nsc(NC(=O)c2ccc(-c3cc(C(F)(F)F)ccc3Cl)o2)n1,-33,-,-,-,-
CCOc1ccc(S(=O)(=O)Nc2ccc3c(c2)N(C(C)=O)CCC3)cc1,-32.1,-,-,-,-
COc1ccc(N2CCN(Cc3nc4c(c(=O)[nH]c(=O)n4C)n3CC(C)C)CC2)cc1,-,-,-,-,-
O=C(COc1ccc(C(=O)NCc2cccnc2)cc1)Nc1cccc(C(F)(F)F)c1,-,-,-,-,-
SMILES,D1 antag,TRHR enhancer,D1 potentiator,D1 ag,TRHR agonist
COc1cc(OC)cc(-n2c(=O)[nH]c3cc(C(=O)NCCc4ccc(C)cc4)ccc3c2=O)c1,-,-,-,-,-
COc1ccc(NS(=O)(=O)c2ccc3c(c2)NC(=O)CCS3)cc1Cl,-38.7,-,-,-,-
O=C(c1cc([N+](=O)[O-])ccc1N1CCOCC1)N1CCOCC1,-42,-,-,-,-
O=C(Nc1ccc(Cl)cc1)NC1CCCCC1,-,-,-,-,-
COc1ccc(NC(=O)c2cnn(-c3ccc(C)cc3)c2-n2cccc2)cc1Cl,-31,-,-,-,-
CS(=O)(=O)C1=NSC2=NC(=O)/C(=C\c3ccc(OC(=O)c4ccco4)cc3)C(=N)N21,-30.5,-,-,-,-
COc1ccc(CNS(=O)(=O)c2ccc(-c3cc(C(F)(F)F)on3)s2)cc1OC,-,-,-,-,-
Cc1ccccc1CNC(=O)Cc1csc2ccccc12,-,-,-,-,-
CCCOc1ccc(NC(=O)CC2C(=O)N(c3ccc(Cl)cc3)C(=O)N2CCc2ccncc2)cc1 (centres undefined),-35,-,-,-,-
O=C(Nc1ccc(S(=O)(=O)Nc2nccs2)cc1)c1cccc(F)c1,-46.7,-,-,-,-
Cc1ccc(-c2nc3sccn3c2Nc2ccccc2C)cc1,-,-,-,-,-
C/C(=N\NC(=O)c1ccn(C)n1)c1cccc(NC(=O)c2ccncc2)c1,-47,-,-,-,-
CC(=O)Nc1cccc(OC(=O)COc2ccc(Br)cc2)c1,-31,-,-,-,-
CC(C)c1ccc2occ(CC(=O)Nc3ccccc3Cl)c2c1,-,-,-,-,-
CCOC(=O)C1(CC2CC2)CCN(Cc2cn[nH]c2-c2cccc(F)c2)CC1,-38,-,-,-,-
CCN(CC(=O)NCc1ccc(F)cc1)C(=O)c1ccc(Cl)cc1,-,-,-,-,-
O=C(Nc1cnc2ccccn2c1=O)c1ccc(F)cc1,-,-,-,-,-
CCOc1ccc(NC(=O)C2CCN(C(=O)NC3CCCCC3)CC2)cc1,-35,-,-,-,-
CCCSc1nnc(N2C(=O)C(O)=C(C(=O)c3ccco3)C2c2ccccc2F)s1 (centres undefined),-,-,-,97,-
Cc1c(C(=O)Nc2ccccc2F)sc2ncnc(N(C)C3CCCCC3)c12,-,-,-,-,-
COc1ccccc1CNC(=O)C1CCN(C(=O)N(C)C)CC1,-38.1,-,-,-,-
CCCCCCCCCCCC(=O)NC(C(=O)O)C(O)c1ccccc1 (centres undefined),-,-,-,374,-
Fc1cccc(CCN2CCNC[C@H]2Cc2cccc3ccccc23)c1,-,-,-,40,-
CC1CCc2c(sc(NC(=O)c3cc(-c4ccc(F)cc4)on3)c2C(N)=O)C1 (centres undefined),-,-,-,-,-
O=C(NCc1cccs1)c1nn(-c2ccccc2)nc1CO,-,-,-,-,-
SMILES,D1 antag,TRHR enhancer,D1 potentiator,D1 ag,TRHR agonist
CSc1ccccc1NC(=O)c1c(Br)cnn1C,-33,-,-,-,-
CC1CN(C(=O)N2CCC(C(=O)NCCCc3ccccc3)CC2)c2cc(Cl)ccc2O1 (centres undefined),-57.2,-,-,-,-
CCCCNC(=O)C1CCN(C(=O)N2CC(C)Oc3ccc(Cl)cc32)CC1 (centres undefined),-,-,-,-,-
O=C(c1ccco1)n1nc(-c2ccccc2)nc1SCc1ccccc1,-,-,-,-,-
Cc1ccc(S(=O)(=O)c2cc3c(=O)n4ccccc4nc3n(Cc3ccco3)c2=N)cc1,-32,-,-,-,-
Cc1cccc(C)c1-n1ncc(C(=O)Nc2ccc3c(c2)OCCO3)c1C1CCN(C(=O)OC(C)(C)C)CC1,-,-,-,-,-
COCCNC(=S)N(CCc1c(C)[nH]c2ccc(Cl)cc12)Cc1cccnc1,-,-,-,-,-
Cc1cc(F)ccc1S(=O)(=O)Nc1ccc2oc3c(c2c1)CC(C)CC3 (centres undefined),-,-,-,36.8,-
Cc1c(C(=O)N2CCCC2)oc2c1-c1nn(CC(=O)NCCCN3CCCCC3)cc1CC2,-31.4,-,-,-,-
C[C@]12CCC(=O)C=C1C=C[C@@H]1[C@@H]2CC[C@@]2(C)[C@H]1CC[C@@]21CCC(=O)O1,-34.0,-,-,-,-
CCCCN1C(=O)/C(=C/C=C2\SCCN2C)SC1=S,-39.1,-,-,94.1,-
